MITF TRPM1 HTS – increases MITF-driven TRPM1 promoter luciferase signal; SK-MEL-5 TRPM1-promoter luciferase, 24 h; % of positive control, neutral wells = 0; 300,000 tested, 0.75% active; activation, % at 12.5 µM;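 active means mean activation of at least 80% with every replicate also reaching 80%; inconclusive means mean reaches 80% but some replicate falls short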;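 further: 0% = neutral control wells and 100% = parthenolide positive control wells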
esBAF inh – inhibitors of esBAF chromatin remodeling in mouse ES cells; Bmi1-luciferase knock-in reporter, 24 h; 100% = twice the neutral-well signal; reporter increase, % at 12.5 µM; 350,000 tested, 2% active; AID 602393; in the data active means activation above about 40%; inconclusive means no clear call, values can overlap the other calls;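 further: 0% = median of the plate's neutral control wells and 100% = double that signal; a rise in the Bmi1 reporter signal indicates esBAF inhibition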
PvdQ inh – blocks Pseudomonas aeruginosa PvdQ acylase activity; purified PvdQ acylase, fluorescence plate reader; inhibition, % at 10 µM; 340,000 tested, 0.063% active; in the data active means inhibition above about 30%, passing the limit was not always enough; inconclusive means no clear call, values can overlap the other calls;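 further: 0% = vehicle neutral wells and 100% = reference inhibitor wells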
Vif inh – HIV Vif inhibition. 340,000 tested, 0.35% active. HEK293T cells, Vif self-association by quenched fluorescence, imaging, 24 h. AID 602346. inhibition, % at 7.49 µM; in the data active means inhibition above about 50%, passing the limit was not always enough; inconclusive means no clear call, values can overlap the other calls; inactive means below about 31%
Glyco luc inh – N-linked glycosylation inhibition. reporter increase, % at 12.5 µM. AID 588692. 360,000 tested, 0.23% active. D54 ERlucT glycosylation luciferase reporter, 24 h; percent of 100 nM tunicamycin response;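 active means mean luciferase reporter signal, scaled so untreated is 0 and the glycosylation-blocking control 100, at or above a set limit in every replicate; inconclusive means mean reaches the limit but not every replicate does; inactive means mean below the limit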;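 further: luciferase carries N-glycosylation sites so blocking glycosylation raises the light; 0% = median of neutral control wells and 100% = median of 100 nM tunicamycin wells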
Wnt bcat act – activators of Wnt/beta-catenin signaling; Wnt/beta-catenin reporter cell assay, activator, plate reader; activation, % at 9.35 µM; 300,000 tested, 1.2% active; AID 743398; in the data active means activation above about 30%, passing the limit was not always enough; inconclusive means no clear call, values can overlap the other calls;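 further: 0% = neutral control wells and 100% = positive control wells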
Numbers without * were called inactive; ? = inconclusive; . = no result given. Sampled rows, rich in hits. Any-hit rate of the full collection: about 2.9%.

SMILES	MITF TRPM1 HTS	esBAF inh	PvdQ inh	Vif inh	Glyco luc inh	Wnt bcat act
Cc1cc(C)nc(NS(=O)(=O)c2ccc(NC(=O)c3ccc(N4C(=O)CCC4=O)cc3)cc2)n1	-13	.	44*	9	-4	.
O=C(NCc1cccc(Cl)c1)c1ccc(-c2cccnc2)c2ccoc12	.	25	.	-6	-1	4
CC(C)(C)c1ccc(OCC(=O)Nc2ccncc2)c(Br)c1	23	0	1	-2	34*	-2
CCCCOC(=O)N/N=C/C=C/c1ccccc1	33	51*	0	-9	3	-1
CCS(=O)(=O)NCC[C@@H]1CC[C@@H](NC(=O)C2CCCCC2)[C@H](CO)O1	.	0	.	.	.	.
C[C@@H]1CCCCO[C@H](CN(C)CC2CCCCC2)[C@H](C)CN([C@@H](C)CO)C(=O)c2cc(NC(=O)Nc3ccc(C(F)(F)F)cc3)ccc2O1	.	-89	.	.	.	.
N#Cc1ccc(NC(=O)c2cccs2)nc1	86*	?	-17	-2	0	6
COc1cccc2c(=O)c(C(=O)NCCc3ccccc3)c[nH]c12	.	55*	13	-5	1	12
CC(C)(C)n1cnc2cc(NC(=O)c3ccc(Cl)cc3)ccc21	.	7	-17	-3	-9	43*
COc1ccc2nc(N3CCCC3)c(C#N)cc2c1	63	21	5	0	0	?
CC(=O)Nc1ccc(-c2ccccc2)s1	2	-10	11	2	2	.
O=C1CSC(=S)N1/N=C/c1cc(Br)c(O)c(Br)c1	4	-14	-12	70*	1	.
O=C(Cc1ccncc1)NCC[C@H]1CC[C@H](NS(=O)(=O)c2ccccc2Cl)[C@@H](CO)O1	.	-8	.	.	.	.
Cc1cc(NS(=O)(=O)c2ccc(NC(=O)c3ccc(Cl)cc3Cl)cc2)no1	8	1	-19	55*	1	0
O=C(C[C@@H]1CC[C@H](NC(=O)Nc2ccccc2)[C@@H](CO)O1)NCc1cccc(F)c1	.	0	.	.	.	.
CC(Sc1nc(N)cc(=O)[nH]1)C(=O)Nc1sc2c(c1C#N)CCCC2 (stereo not given)	-7	.	-3	-20	2	-1
CCCNC(=O)N(C)C[C@H]1Oc2ncc(C#CC3CC3)cc2C(=O)N([C@H](C)CO)C[C@@H]1C	.	-12	.	.	.	.
COc1ccc(Nc2nc(N)nc(CSc3nnc(N)s3)n2)cc1	.	10	-8	11	0	.
C[C@@H]1CCCCO[C@@H](CN(C)C(=O)Nc2ccc(C(F)(F)F)cc2)[C@H](C)CN([C@@H](C)CO)C(=O)c2cc(NC(=O)Nc3ccc(F)cc3)ccc2O1	.	2	.	.	.	.
CCN(CC)Cc1c(O)ccc2c(=O)c(-c3ccc4c(c3)OCCO4)coc12	6	4	-18	-3	-1	.
Cc1ccc(OCCn2cnc3ccccc3c2=O)c([N+](=O)[O-])c1	61	92*	-2	.	2	41*
Oc1ccc(Cl)cc1CNc1nccs1	.	-1	-6	2	3	45*
O=C(N/N=C1\CCc2ccccc21)c1ccncc1	60	.	-4	16	2	20
O=C(O)c1cccc(-c2noc(-c3cccc(Cl)c3)n2)c1	-91	-82	-7	-2	-12	37*
Oc1c(/C=N/c2ccccn2)sc2ccccc12	16	?	-4	8	4	52*
SMILES	MITF TRPM1 HTS	esBAF inh	PvdQ inh	Vif inh	Glyco luc inh	Wnt bcat act
Cn1nnc2cc(NC(=O)Nc3cccc(Cl)c3)ccc21	93*	?	-13	.	-2	19
Nc1ccc2oc(-c3ccccc3Cl)cc(=O)c2c1O	29	60*	-8	1	-3	21
Cc1[nH]c2ccc(F)cc2c1CCN1C(=O)OC(C)(C)C1(C)O (stereo not given)	9	-3	-14	0	2	39*
CCc1cnc(N2[C@H](C#N)[C@@H](c3ccc(-c4cccc(F)c4)cc3)[C@H]2CO)s1	.	-8	.	.	.	.
CCCCSc1nsc(NC(C)=O)n1	91*	.	-13	-3	-5	44*
O=C(NCC[C@@H]1CC[C@@H](NS(=O)(=O)c2cccc(F)c2)[C@@H](CO)O1)C1CCOCC1	.	-5	.	.	.	.
O=C(/C=C/c1ccco1)NCc1ccc2c(c1)OCO2	-11	1	-15	-2	1	-2

Compound activity: PubChem BioAssay, Broad Institute
